Laboratory results as given in PubChem BioAssay (EPA / NIEHS).
Calls of active or inactive are those of the source. How the source made its calls: active means hit-call score of the fitted dose curve at least 0.9, where 1 is the maximum; inactive means score below 0.9.

Each compound was assayed against Hepatocyte nuclear factor 6 (Homo sapiens) (UniProt Q9UBC0) (assay: ATG_HNF6_CIS: Attagene CIS-FACTORIAL HepG2 Assay for human Hepatocyte Nuclear Factor 6 (HNF6) (AID 2282952)). Conditions: HepG2 Attagene cis-factorial HNF6 reporter transcription; actives raise or lower the signal.
Sequence of Hepatocyte nuclear factor 6 (Homo sapiens) (Q9UBC0 whole entry, looked up): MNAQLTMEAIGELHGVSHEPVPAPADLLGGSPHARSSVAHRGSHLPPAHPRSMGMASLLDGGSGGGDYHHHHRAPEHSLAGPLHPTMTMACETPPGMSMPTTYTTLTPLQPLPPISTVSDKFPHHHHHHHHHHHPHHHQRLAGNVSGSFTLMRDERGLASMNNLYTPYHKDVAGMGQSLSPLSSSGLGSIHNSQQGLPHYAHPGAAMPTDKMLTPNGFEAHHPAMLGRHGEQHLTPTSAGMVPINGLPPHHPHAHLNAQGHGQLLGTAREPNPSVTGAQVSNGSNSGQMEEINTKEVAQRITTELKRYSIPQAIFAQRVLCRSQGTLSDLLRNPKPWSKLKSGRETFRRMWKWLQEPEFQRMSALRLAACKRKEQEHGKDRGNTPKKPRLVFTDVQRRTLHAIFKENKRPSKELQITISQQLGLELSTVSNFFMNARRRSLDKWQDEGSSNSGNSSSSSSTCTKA
Procedure: ATG_CIS is a cell-based, multiplexed-readout assay that uses HepG2, a human liver cell line, with measurements taken at 24 hours after chemical dosing in a 24-well plate.ATG_HNF6_CIS is one of 52 assay component(s) measured or calculated from the ATG_CIS assay. It is designed to make measurements of mRNA induction, a form of inducible reporter, as detected with fluorescence intensity signals by Reverse transcription polymerase chain reaction (RT-PCR) and Capillary electrophoresis technology.Data from the assay component ATG_HNF6_CIS was analyzed into 1 assay endpoint. This assay endpoint, ATG_HNF6_CIS, was analyzed with bidirectional fitting relative to DMSO as the negative control and baseline of activity. Using a type of inducible reporter, measures of mRNA for gain or loss-of-signal activity can be used to understand the reporter gene at the transcription factor-level as they relate to the gene ONECUT1. Furthermore, this assay endpoint can be referred to as a primary readout, because this assay has produced multiple assay endpoints where this one serves a reporter gene function. To generalize the intended target to other relatable targets, this assay endpoint is annotated to the dna binding intended target family, where the subfamily is homeobox protein.
Human liver HepG2 cells are transiently transfected with multiple reporter transcription units (MRTUs) in 6-well plates using FuGene 6 reagent (Roche; 3 ml FuGene/1 mg DNA). The MRTU constructs are regulated by a cis-regulating element (promoter). […] A major difference between the CIS and TRANS system is that in CIS activities of endogenous TFs are measured, whereas the TRANS assay evaluates changes in activities of exogenous, chimeric NR-Gal4 proteins. […] At the end of 24 hour incubation, total RNA was isolated using TriZol reagent (Invitrogen). The isolated RNA is then reverse-transcribed using oligo(dT) primer and Mo-MLV reverse transcriptase (Invitrogen) with DNAse I (Ambion) treatment for 30 min. The one-tenth of the produced cDNA was amplified by PCR using Taq DNA polymerase (Invitrogen) and two reporter sequence-specific primers. The PCR products were fluorescently labeled by primer extension with 6-arboxyfluorescein (6-FAM) 5'-labeled reporter sequence-specific primer (2 min at 95 C, 20 s at 68 C and 10 min at 72 C) and these products were digested with 5U of HpaI (New England Biolabs) for 2h at 37 C. The fragments were purified using Qiaquick PCR columns (Qiagen), analyzed on an ABI 3130xL genetic analyzer (Applied Biosystems) with peak positions identified by using a set of X-rhodamine (ROX)-labeled MapMarker1000 molecular weight standards (BioVentures). The raw capillary electrophoresis data was processed using Attagraph software (Attagene).
In the case of `CCOc1ccccc1OCC`, the outcome is reported as “inactive”. With `CC1CCC(C(C)CS)CC1S` (stereo not given) the AC50 was 46.8 µM (active). With `CCCCNC(=O)NS(=O)(=O)c1ccc(N)cc1` the outcome was “inactive”. For `C=C(C)C(=O)NCCCN(C)C`, the outcome was “inactive”. For `O=C(O)CCSCCC(=O)O`, the outcome was “inactive”. With `CCCCCCCCC` the outcome was “inactive”. With `CC(=O)C=CC1=C(C)CCCC1(C)C` the outcome was “inactive”. With `O=P(c1ccccc1)(c1ccccc1)c1ccccc1` the outcome was “inactive”. In the case of `CCC(O)CO` (stereo not given), the outcome is reported as “inactive”. For `C[C@H]1C[C@@H]2[C@H]([C@@H](O)C[C@@]3(C)[C@H]2CC[C@]3(O)C(=O)CO)[C@@]2(C)C=CC(=O)C=C12`, the outcome was “inactive”. In the case of `S=C(S)NCCNC(=S)S`, the outcome is reported as “inactive”. `O=S(=O)(O)NC1CCCCC1` was tested, and the outcome was “inactive”. `CC(=O)OCCC(C)CC(C)(C)C` (stereo not given) was tested, and the outcome was “inactive”. With `CC(C)[C@@H]1CC[C@@H](C)CC1=O` the outcome was “inactive”. With `CCC(=O)OCCC(C)CCC=C(C)C` (stereo not given) the outcome was “inactive”. In the case of `CCCC(=O)C(C)=O`, the outcome is reported as “inactive”. With `NNc1nc(-c2ccc(N)cc2)cs1` the outcome was “inactive”. In the case of `N#Cc1ccc(CC(=NNC(=O)Nc2ccc(OC(F)(F)F)cc2)c2cccc(C(F)(F)F)c2)cc1`, the outcome is reported as “inactive”. For `COc1ccnc(CS(=O)c2nc3cc(OC(F)F)ccc3[nH]2)c1OC` (stereo not given), the outcome was “inactive”. `CCCC(C)C=O` (stereo not given) was tested, and the outcome was “inactive”. In the case of `Cc1c(Cl)c(=O)oc2cc(O)ccc12`, the outcome is reported as “inactive”. For `CCO[Si](CCCS)(OCC)OCC`, the outcome was “inactive”. `c1ccc2[nH]ccc2c1` was tested, and the outcome was “inactive”. In the case of `C/C=C(\C)C(=O)OCc1ccccc1`, the outcome is reported as “inactive”. In the case of `COc1cc(C)cc(O)c1`, the outcome is reported as “inactive”. For `CCC(C(=O)NC(N)=O)c1ccccc1` (stereo not given), the outcome was “inactive”. For `CN(C)CCOCCN(C)C`, the outcome was “inactive”. `O=C(O)c1ccc([N+](=O)[O-])cc1` was tested, and the outcome was “inactive”. In the case of `CCCCOCCOCCOCCOCCO`, the outcome is reported as “inactive”. `Sc1nc(S)nc(S)n1` was tested, and the outcome was “inactive”. For `CC[C@]12CCCN3CCc4c(n(c5ccccc45)[C@@](O)(C(=O)OC)C1)[C@@H]32`, the outcome was “inactive”. In the case of `CCCC(=O)OCCC(C)CCC=C(C)C` (stereo not given), the AC50 is reported as 180 µM (active). With `Cc1cc(C2(c3cc(C)c(O)cc3C)OS(=O)(=O)c3ccccc32)c(C)cc1O` the outcome was “inactive”. In the case of `C=CCOc1nc(OCC=C)nc(OCC=C)n1`, the outcome is reported as “inactive”. `C=C(C)C(=O)OCc1ccccc1` was tested, and the outcome was “inactive”. With `N#Cc1nc(Cl)c(Cl)c(Cl)c1Cl` the AC50 was 5.48 µM (active). In the case of `CCCCCC=CCC(=O)OC`, the outcome is reported as “inactive”. For `CC(C)OP(=O)(CP(=O)(OC(C)C)OC(C)C)OC(C)C`, the outcome was “inactive”. `CC1=CC(=O)NS(=O)(=O)O1` was tested, and the outcome was “inactive”. With `CCN(CC)c1ccc(C(=C2C=CC(=[N+](CC)CC)C=C2)c2ccc(S(=O)(=O)O)cc2S(=O)(=O)[O-])cc1` the outcome was “inactive”.
